Screening results as filed in PubChem.
Hits are enriched below; roughly 21% of the tested compounds scored in any of these assays.
AMA1 RON2 block: qHTS for Inhibitors of AMA1-RON; Towards Development of Antimalarial Drug Lead: Primary Screen; Plasmodium falciparum AMA1 (3D7) - RON2 peptide interaction; AlphaScreen AMA1-biotinylated RON2 peptide binding; Potency, µM (titrated, usually from 58.2 µM), without a hit: top-dose activity change, negative = inhibition, hits mostly inhibitors; actives 0.2% (n = 360,000); AID 720542, 2013;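 also: potency is read from the fitted curve at half-maximal effect; 0% = vehicle wells and -100% = peptide control; nearly all actives have a fitted effect of over 45% in size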
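AMA1 (3D7) with his tag at 25 nM final met compounds first, then biotinylated RON2 peptide at 25 nM; detection used donor plus acceptor beads, 10 µg/mL apiece, read by AlphaScreen after 30 min at room temperature.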
Pf growth 48h: Primary qHTS for delayed death inhibitors of the malarial parasite plastid, 48 hour incubation; actives 5.9% (n = 310,000); P. falciparum luciferase growth in erythrocytes, 48 h; AID 504832, 2011; Potency, µM (titrated, usually from 28.7 µM), without a hit: at the top dose activity change, negative = inhibition, usual class: inhibitors; also: potency is read from the fitted curve at half-maximal effect; % is scaled to controls: 0 for no effect and ±100 for the full control effect
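A one-generation exposure of luciferase-tagged malaria parasites in RPMI 1640/Albumax erythrocyte culture, 37 C and 5% CO2. Inhibition is inferred from decreased luminescence after adding detection reagent.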
Cycloheximide cs: Cycloheximide Counterscreen for Small Molecule Inhibitors of Shiga Toxin. cell reporter, cycloheximide protein synthesis inhibition counterscreen. max response, %. actives 12% (n = 300,000); in the data active = max response mostly above about 13%, no sharp cut-off; inactive = mostly below about 14%; also: read at 38.3 µM for the half of the compounds with a filed dose; 0% is about no effect
Shiga toxin inh: A qHTS for Small Molecule Inhibitors of Shiga Toxin | inhibition, % at 38.7 µM | Vero cells, Shiga toxin protein synthesis inhibition reporter | actives 9.2% (n = 290,000); in the data active = inhibition mostly above about 28%, no sharp cut-off; inactive = mostly below about 43%; also: 0% is about no effect
HCV inhibitor: qHTS Assay for Inhibitors of Hepatitis C Virus (HCV); Huh7.5.1 HCVcc-Cre infection, luciferase reporter, 44 h; Potency, µM (series often up to 41.8 µM), for inactives: at the top dose activity change, negative = inhibition, hits mostly inhibitors; actives 3.4% (n = 340,000); also: potency is read from the fitted curve at half-maximal effect; % is scaled to controls: 0 for no effect and ±100 for the full control effect
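Whole-lifecycle infectious HCVcc-Cre system; cells 1,000/well, compound then virus (~0.5 moi) added 4 h after plating, 44 h culture. Luciferase read 15 sec following 15 min substrate incubation, room temp.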
Pf growth 96h: Primary qHTS for delayed death inhibitors of the malarial parasite plastid, 96 hour incubation | AID 504834, 2011 | actives 6.9% (n = 320,000) | P. falciparum luciferase reporter growth, 96 h | Potency, µM (highest dose often 28.7 µM), without a hit: at the highest dose activity change, negative = inhibition, usual class: inhibitors; also: potency is read from the fitted curve at half-maximal effect; % is scaled to controls: 0 for no effect and ±100 for the full control effect
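Readout is luminescence from an integrated firefly luciferase in P. falciparum. Red cells, 2% hematocrit and 0.05% parasitemia final, were cultured with compound through two parasite generations (96 hours) at 37 C, 5% CO2.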
Active calls of the source: *; i = inactive; ? = inconclusive; . = not tested or not shown; [ ] = remark or other dose. Unless noted, calls follow the shape of the dose curve; as a rule, active = well fitted curve in the direction sought with a large enough effect; inconclusive = small, poorly fitted or top-dose-only effect, or another doubt; inactive = no such curve, though single readings can be large; an effect the other way counts as inactive or inconclusive.

SMILES	AMA1 RON2 block	Pf growth 48h	Cycloheximide cs	Shiga toxin inh	HCV inhibitor	Pf growth 96h
O=C(C[C@@H]1NS(=O)(=O)OC2CCCCC21)c1ccccc1 (some centres undefined)	6.5%	18.3%	-4.0	-3.1	0.282µM*	46.6%
Cn1c2ccccc2c(=O)c2cc(C#Cc3ccc(N)cc3)ccc21	-6.4%	55.5%	40.9*	38.6*	?	?
Cc1ccc(NC(=O)CNC(=O)c2ccco2)cc1	-9.7%	96.9%	33.4*	47.9*	10.1%	-9.3%
Cc1ccc(S(=O)(=O)NCC(=O)NCCc2c[nH]c3ccccc23)cc1C	-10.1%	12.3%	-1.8	-15.8	?	?
COc1cc(C)ccc1OCc1cc(C(=O)N2CCC(c3ccc(F)cc3)C2)no1 (centres undefined)	-5.9%	49.0%	58.1*	113.4*	?	122.3%
O=C1C(Cc2ccccc2)S/C(=N/N=C/c2ccco2)N1c1ccccc1 (centres undefined)	-4.3%	8.0%	6.2	-6.9	-8.1%	0.262µM*
CC(CC(=O)Nc1ccc(-c2ccno2)cc1)n1cccn1 (centres undefined)	4.1%	-20.3%	-2.6	21.6	-2.9%	-22.0%
O=C(Cn1nnc(-c2ccccc2)n1)N1CCCCC1	22.8%	0.0%	38.1*	46.9*	5.5%	?
O=C1NC(=O)N(c2ccccc2)C(=O)/C1=C/C=C/c1ccco1	-2.0%	20.6%	36.1*	57.2*	?	21.7%
Cc1cc(C(=O)CN2C(=O)C(=O)N(Cc3ccccc3)C2=O)c(C)n1Cc1ccccc1	-2.6%[11.6 µM]	.	.	.	-24.9%	.
CC1CCN(CC(O)COC2CC(C)CCC2C(C)C)CC1 (centres undefined)	-3.0%	11.7µM*	-2.5	18.5	-23.9%	?
O=c1cc(CN2CCCCC2)c2c(ccc3ccccc32)o1	7.1%	.	.	.	.	.
Cc1nc(-c2ccncc2)sc1C(=O)Nc1ccc(Cl)cc1	-11.8%	?	-1.7	-10.2	-18.3%	-8.4%
COc1ccccc1CN(C(=O)Cc1cccs1)C(C(=O)NC1CCCC1)c1ccncc1 (centres undefined)	22.6%	?	-3.5	-1.3	3.9%	16.5%
Cc1cc(=O)oc2cc(O[C@@H]3O[C@H](CO)[C@@H](O)[C@H](O)[C@H]3O)ccc12	-2.2%	4.4%	-2.5	-4.1	-0.3%	15.2%
Cc1[nH]c2ccccc2c1CCN(Cc1cccnc1)C(=S)Nc1ccc(F)cc1	-7.5%	?	1.3	-11.5	-23.6%	-64.0%
Cc1cccc(NC(=O)CSc2nccn2Cc2ccco2)c1	-16.5%	67.4%	61.6*	90.8*	.	80.6%
Cc1ccc(/C=C/C(=O)Nc2nnc(SCc3ccc(C#N)cc3)s2)o1	46.5%	7.3%	-1.4	-9.7	6.5%	20.6%
Cc1ccc(OCCNC(=O)c2cc(=O)[nH]c3ccccc23)cc1	-1.1%	-1.1%	-1.0	8.9	6.9%	7.3%
Cc1cc(OCC(=O)N2CCc3ccccc3C2)c(C)cc1Br	23.5%	-6.6%	26.6*	40.5*	?	7.2%
O=C(CSc1ncn[nH]1)N/N=C/c1ccc(Br)cc1	10.3%	-12.0%	9.9	24.6	0.1%	?
O=C(CSc1nc2ccccc2s1)c1cc2ccccc2o1	54.6%	-11.3%	24.3*	45.4	8.3%	8.8%
CCCc1cc(C(=O)N2CCCC(C(=O)c3cc(C)c(OC)c(C)c3)C2)n(C)n1 (centres undefined)	0.0%	?	0.5	-12.7	?	4.7%
CCCCCCCCN1C(=O)[C@H](CC(=O)NCC2CCCCC2)C[C@@]2(C(=O)OCC)CCC=C12	-10.1%	.	.	.	.	.
Cc1ccc(-c2cc(=O)c3cc(Cl)ccc3[nH]2)cc1	.	121.7%	25.8*	38.9*	.	19.3%
SMILES	AMA1 RON2 block	Pf growth 48h	Cycloheximide cs	Shiga toxin inh	HCV inhibitor	Pf growth 96h
O=C(CCc1nc2ccccc2c(=O)[nH]1)N1CCN(S(=O)(=O)c2ccc(F)cc2)CC1	-4.2%	?	.	.	-8.4%	?
CCCCn1nnnc1C(c1ccccc1)N1CCN(c2ncc(C(F)(F)F)cc2Cl)CC1 (centres undefined)	-9.6%	.	.	.	.	.
O=C(NCC(c1ccco1)N1CCCC1)c1cccc(NS(=O)(=O)c2ccccc2)c1 (centres undefined)	12.4%	10.4µM*	.	.	-20.1%	?
CCOc1cc(C2NN=C(c3ccccc3)S2)ccc1OCc1ccc(F)cc1 (centres undefined)	2.5%	184.4%	43.0*	112.2*	?	.
O=C(C1CCC1)N1CCN(c2ccc(Cl)cc2)CC1	7.7%	3.8%	12.5*	14.2	-18.9%	7.38µM*
Cc1nc(-c2cccnc2)sc1C(=O)Nc1ccc(Cl)cc1	?	7.3%	-5.1	-10.6	?	49.2%
CN(C)c1ccc(/C=N/N2C(=O)c3ccccc3C2=O)cc1	0.0%	30.4%	55.3*	76.1*	13.4%	0.0%
O=C(O)C1(c2ccccc2)CCN(S(=O)(=O)c2ccc(Br)cc2)CC1	-8.3%	-15.2%	-3.0	.	0.5%	?
CCCCC(=O)Nc1ccc(C(=O)Nc2ccc(OC)cc2[N+](=O)[O-])cc1	4.0%	-22.3%	0.9	15.1	?	3.7µM*
COC(=O)C(Cc1cccc(C)n1)(c1ccccc1)c1ccccc1	-5.9%	9.28µM*	-6.0	13.1	-20.9%	?
Cc1cccc(C)c1NC(=O)CNC(=O)c1cncc(Br)c1	-6.6%	18.3%	-0.7	10.9	3.3%	44.3%
COc1cccc(C(=O)/C=C/Nc2ccc(NC(C)=O)cc2)c1	-2.9%[11.6 µM]	95.3%	42.4*	60.1	-21.6%	11.7%
CN(Cc1ccccc1)C(=O)[C@@H]1CCCN1C(=O)OC(C)(C)C	-27.8%	.	.	.	.	.
CC(C)c1ccc(CCNC(=O)c2ccc([N+](=O)[O-])cc2)cc1	?	?	-1.3	-1.9	11.2µM*	?
C=C1C[C@]2(O)[C@@]3(C)CCC(=O)C(C)(C)C3=C(O)C(=O)[C@@]2(C)[C@@H]2C(=O)O[C@@](C)(C(=O)OC)C(=O)[C@@]12C	-1.7%	16.7%	25.6*	63.9*	?	-16.0%
Cc1cc(C(=O)NNC(=O)c2ccc(NC(=O)CC#N)cc2)c(C)o1	14.2%	?	.	.	9.1%	-26.3%
COC(=O)C[C@H]1C=C[C@H](NC(=O)Nc2ccccc2F)[C@@H](CO)O1	2.8%	.	.	.	.	.
Cc1c(C(=O)N2CCCCC2)c(S(=O)(=O)NCCc2ccc(Cl)cc2)c(C)n1C	-7.1%	4.0%	13.0	-2.2	0.1%	12.5%
COc1ccc(CCN(C)C(=O)CSc2nc3ncc(Cl)cc3[nH]2)cc1OC	1.9%	-24.2%	-1.8	-3.0	20.2%	?
Cc1ccc(C)c(NC(=O)c2cc(-c3cc(C)c(C)cc3O)n[nH]2)c1	72.9%	6.57µM*	30.1*	61.4*	?	?
Cc1ccc(NC(=O)CN(C)S(=O)(=O)c2ccc3c(c2)n(C)c(=O)c(=O)n3C)cc1	0.3%	?	-0.8	-2.8	-1.6%	11.7µM*
